# Results as given in ChEMBL document CHEMBL3988442, “University of Dundee, Small-Polar-MMV Screening Library” (2021).
# Among all 69,000 compounds or so, about 1,000 (1.4%) showed an effect of 50% or more. For the sample, strong results were picked, then their nearest neighbours and some compounds at random.
# Tested on: Leishmania donovani
# Assay: Leishmania intramacrophage assay
# Format: functional, organism-based
# Parameters: scale not given: in the data most compounds retested in dose-response had high values
smiles,measurement,setting,value
Clc1cc(Cl)cc(CN2CCC(NCc3cc[nH]n3)CC2)c1,Percent Effect,"30.3 µM, […]",71.72%
CN1CCN(Cc2cccc(NCc3ncc[nH]3)c2)CC1,Percent Effect,"30.3 µM, […]",3.083%
Clc1cccc(N2CCC(NCc3ncc[nH]3)C2)c1 (stereo unspecified),Percent Effect,"30.3 µM, […]",26.13%
Clc1cc(Cl)cc(CN2CCC(NCc3ncc[nH]3)CC2)c1,Percent Effect,"30.3 µM, […]",84.31%
COc1ccc(CCN2CC(NCc3ncc[nH]3)CC2=O)cc1 (stereo unspecified),Percent Effect,"30.3 µM, […]",17.72%
O=C1CC(NCc2ncc[nH]2)CN1CCc1cccc(Cl)c1 (stereo unspecified),Percent Effect,"30.3 µM, […]",87.49%
Cc1cccc(OC2CCN(Cc3ncc[nH]3)CC2)c1,Percent Effect,"30.3 µM, […]",-10.49%
COc1cc(OC)cc(N2CCC(NCc3cc[nH]n3)C2)c1 (stereo unspecified),Percent Effect,"30.3 µM, […]",11.55%
O=c1cnc2ccccc2n1CCCn1cccn1,Percent Effect,"30.3 µM, […]",-23.4%
Cc1cc(O)c(OCC(=O)/N=c2\[nH]cc(C)s2)cn1,Percent Effect,"30 µM, 30.03 µM",13.79%
CC(=O)Nc1nc(C(=O)N2CCCC2c2noc(C3CC3)n2)cs1 (stereo unspecified),Percent Effect,"30.3 µM, […]",0.7706%
CN1CC(c2ccccc2)CC12CCN(C(=O)c1cccnc1)CC2 (stereo unspecified),Percent Effect,"30.3 µM, […]",13.25%
CC(C)n1ccnc1C1CCN(C(=O)C2COc3ccccc3O2)CC1 (stereo unspecified),Percent Effect,"30 µM, 30.03 µM",-2.599%
Cc1cc(C)nc(NCCC(=O)Nc2ccc(Cn3cncn3)cc2)n1,Percent Effect,"30.3 µM, […]",18.2%
COc1cc(N2CC[C@@H]3O[C@@H](c4ccncn4)C[C@H]3C2)ncn1,Percent Effect,"30.3 µM, […]",101.1%
Cc1ccc(N2CC[C@@H]3O[C@@H](c4ccncn4)C[C@H]3C2)nn1,Percent Effect,"30.3 µM, […]",12.48%
COc1cc(N2CC[C@@H]3O[C@@H](c4ccnc(C)n4)C[C@H]3C2)ncn1,Percent Effect,"30.3 µM, […]",16.01%
CC(=O)Nc1ncc(S(=O)(=O)Nc2ccccc2)s1,Percent Effect,"30.3 µM, […]",-54.24%
CCc1nnc(CNC2CCCN(Cc3noc(C4CC4)n3)C2)o1 (stereo unspecified),Percent Effect,30 µM,-1.291%
O=c1[nH]cnc2c1CCN(S(=O)(=O)c1ccc(OC(F)(F)F)cc1)C2,Percent Effect,"30.3 µM, […]",24.26%
CCOCCOc1ccc(S(=O)(=O)N2CCc3c(nc[nH]c3=O)C2)cc1,Percent Effect,"30.3 µM, […]",59.04%
O=c1[nH]cnc2c1CCN(S(=O)(=O)c1ccc(Cl)cc1)C2,Percent Effect,"30.3 µM, […]",10.57%
CC(=O)c1cn(CCC(=O)NCCC(=O)O)c2ccccc12,Percent Effect,"30 µM, 30.03 µM",18%
CN(C)c1cccc(C(=O)N2CCn3c(nnc3-c3ccccc3)C2)c1,Percent Effect,"30.3 µM, […]",3.878%
O=C1Nc2ccccc2CNC12CCN(CC1CCCC1)CC2,Percent Effect,"30.3 µM, […]",-1.284%
O=C1Nc2ccccc2CN(C/C=C/c2ccccc2)C12CCNC2 (stereo unspecified),Percent Effect,"30.3 µM, […]",95.58%
O=C1Nc2ccccc2CC12CCCN2Cc1ccc(F)cc1 (stereo unspecified),Percent Effect,"30.3 µM, […]",-31.7%
CCCN1Cc2ccccc2NC(=O)C12CCNC2 (stereo unspecified),Percent Effect,"30.3 µM, […]",13.56%
O=C1Nc2ccccc2CN(CC2CCCC2)C12CCNC2 (stereo unspecified),Percent Effect,"30.3 µM, […]",67.89%
O=C1Nc2ccccc2CN(CC2CC2)C12CCNC2 (stereo unspecified),Percent Effect,"30.3 µM, […]",19.67%
CC(C)NC(=O)Nc1ccc(-c2nc(C(C)C)no2)cc1,Percent Effect,"30.3 µM, […]",-3.03%
Cc1cc(=O)c(C(=O)N2CCCCC2c2ccc(F)cc2)c[nH]1 (stereo unspecified),Percent Effect,"30.3 µM, […]",7.21%
Cc1nc2[nH]cc(C(=O)N3CCCCC3c3ccc(F)cc3)c(=O)n2n1 (stereo unspecified),Percent Effect,"30.3 µM, […]",-11.65%
Cc1cc2[nH]cc(C(=O)N3CCCCC3c3ccc(F)cc3)c(=O)n2n1 (stereo unspecified),Percent Effect,"30.3 µM, […]",54.57%
COc1c(CNCCNC(=O)c2ccco2)c(C)nn1C,Percent Effect,"30 µM, 30.03 µM",1.036%
CCn1nc(C)c2ccn(CC(=O)NCCCOC)c(=O)c21,Percent Effect,"30.3 µM, […]",6.815%
Cc1cc(C(=O)N2CCCC(c3nccn3Cc3cscn3)C2)on1 (stereo unspecified),Percent Effect,"30.3 µM, […]",7.716%
Cc1ccccc1OC1CN(Cc2c(C)nc3ccccn23)C1,Percent Effect,"30.3 µM, […]",56.4%
Cc1nc2ccccn2c1CN1C[C@@H](CN(C)CCO)[C@@H](CO)C1,Percent Effect,"30.3 µM, […]",17.46%
COc1ccccc1OC1CN(C(=O)Cc2c(C)nc3ccccn23)C1,Percent Effect,"30.3 µM, […]",42.17%
Cc1nc2ccccn2c1CN1C[C@@H](CN(C)C)[C@@H](CO)C1,Percent Effect,"30.3 µM, […]",28.56%
Cc1nc(CN2C[C@@H](CN3CCOCC3)[C@@H](CO)C2)c2ccccn12,Percent Effect,"30.3 µM, […]",-8.953%
Cc1nc2ccccn2c1CN1C[C@@H](CN2CCOCC2)[C@@H](CO)C1,Percent Effect,"30.3 µM, […]",60.75%
CC(C)CCc1nc(CNCC2CN(C)CCO2)cs1 (stereo unspecified),Percent Effect,30 µM,42.41%
CCN1C(=O)C2(CCOCC2)c2cc(NC(=O)c3cc(C)n[nH]3)ccc21,Percent Effect,"30.3 µM, […]",7.521%
Cc1nonc1CC(=O)N1CCC2(CCCN(C3CCOCC3)C2=O)C1 (stereo unspecified),Percent Effect,"30.3 µM, […]",40.04%
O=C(c1c[nH]nn1)N1CCCC1C1CCCCC1 (stereo unspecified),Percent Effect,"30.3 µM, […]",34.69%
Cc1cc(C)n(C2CCN(S(=O)(=O)N3CCOCC3)CC2)n1,Percent Effect,"30.3 µM, […]",-18.5%
CN(C)C(CNC(=O)c1cccc(-n2cnnn2)c1)c1ccccc1Cl (stereo unspecified),Percent Effect,"30 µM, 30.03 µM",-12.85%
O=C(NCC(O)c1ccccc1Cl)c1cccc(-n2cnnn2)c1 (stereo unspecified),Percent Effect,"30 µM, 30.03 µM",18.08%
CN(C)C(CNC(=O)c1ccc(-n2cnnn2)cc1)c1ccccc1Cl (stereo unspecified),Percent Effect,"30.3 µM, […]",52.55%
